# An excerpt weighted towards active compounds, which were near 21% of everything screened.
# CYP2C9 inh = blockers of cytochrome P450 2C9 activity – biochemical, luminescence, ADME assay, primary screen; inhibition, % at 5 µM; CYP2C9 Supersomes, luciferin-H conversion; AID 777, 2007; 96,000 compounds, 20% hits; P11712;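 active = blocking of liver enzyme CYP2C9 beyond about 50% at 5 µM, limit read from the data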
# Target sequence (P11712 whole entry, looked up): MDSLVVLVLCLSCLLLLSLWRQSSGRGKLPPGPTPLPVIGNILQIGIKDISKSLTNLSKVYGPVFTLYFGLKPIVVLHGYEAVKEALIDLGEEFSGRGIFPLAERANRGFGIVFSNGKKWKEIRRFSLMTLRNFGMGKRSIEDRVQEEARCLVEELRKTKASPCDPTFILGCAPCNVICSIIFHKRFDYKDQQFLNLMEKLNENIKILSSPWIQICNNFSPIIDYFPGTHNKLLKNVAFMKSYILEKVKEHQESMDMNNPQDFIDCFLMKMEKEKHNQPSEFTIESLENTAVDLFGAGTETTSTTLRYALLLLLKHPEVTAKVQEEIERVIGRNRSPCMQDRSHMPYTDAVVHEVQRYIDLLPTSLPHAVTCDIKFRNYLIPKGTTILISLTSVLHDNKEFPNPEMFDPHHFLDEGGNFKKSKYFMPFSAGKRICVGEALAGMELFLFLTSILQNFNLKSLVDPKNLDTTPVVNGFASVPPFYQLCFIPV
# CYP2C9 activ = human CYP2C9 activators, primary screen, biochemical, luminescence; AID 1024, 2008; 96,000 compounds, 1.4% hits; activation factor at 5 µM; recombinant CYP2C9, luciferin-H conversion; stronger effect = higher value; factor 1 = untreated enzyme, 0 = blocked; Cytochrome P450 2C9 (Homo sapiens), P11712;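 active = activation factor of 2 or more for CYP2C9 at a 5 µM dose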;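 also: 0 = sulfaphenazole-blocked wells and 1 = vehicle-only wells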
# MRP reversal = reversal of MRP1-mediated doxorubicin resistance, primary screen, H69AR cells, doxorubicin co-treatment; 85,000 compounds, 0.04% hits; H69AR cells + 2 uM doxorubicin, CellTiter-Glo, 72 h; differential viability (reversal), % at 10 µM; AID 602, 2007;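 active = viability drop by adding the cancer drug above about 55%, with treated viability meeting a 40% cutoff, limit read from the data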;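 also: viability without doxorubicin minus viability with 2 µM doxorubicin for each compound; larger differential means the compound sensitizes cells more to doxorubicin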
# CYP2C19 inh = blockers of cytochrome P450 2C19 activity – biochemical, luminescence, ADME assay, primary screen | P33261 | CYP2C19 Supersomes, luciferin-H EGE luminescence, 30 min | inhibition, % at 5 µM | 96,000 compounds, 21% hits | AID 778, 2007;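 active = CYP2C19 inhibition above a set limit at 5 µM in the primary screen, cut at about 50% in these data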;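 also: plate controls were negative control wells for no effect and 2.5 mM tranylcypromine positive control for full effect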
# MRP1 act = H69AR viability gain despite doxorubicin, primary screen, MRP-1 activator project, H69AR cells, CellTiter-Glo; viability rescue; viability increase, % at 10 µM; 140,000 compounds, 0.61% hits; AID 799, 2007;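 active = viability gain under doxorubicin at or above a set limit, the compound median plus 3 SD, cut at about 4.7% in these data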;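 also: MRP-1 overexpressing cells given doxorubicin 25 µM after compound pretreatment; 18-22 h compound pretreatment then 72 h with doxorubicin before readout; 0% = doxorubicin-only wells and 100% = vehicle-treated cells without doxorubicin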
# CYP2C19 act = human CYP2C19 activators, primary screen, biochemical, luminescence. 96,000 tested, under 10 active. activation factor at 5 µM. Cytochrome P450 2C19 (Homo sapiens), P33261. recombinant CYP2C19, luciferin-H EGE luminescence; stronger effect = higher value; 0 = fully inhibited enzyme, 1 = untreated enzyme;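 active = activation factor of at least 2 at 5 µM in the primary screen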;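 also: 0 = wells with 2.5 mM tranylcypromine and 1 = vehicle-only wells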
# Starred values were filed as active, the others as inactive; · = no result given.
SMILES,CYP2C9 inh,CYP2C9 activ,MRP reversal,CYP2C19 inh,MRP1 act,CYP2C19 act
Cc1sc(NC(=S)NC(=O)C2CCCCC2)c(C(N)=O)c1C,·,·,·,·,-1,·
O=C(c1ccccc1NS(=O)(=O)c1cccc(C(F)(F)F)c1)N1CCc2ccccc21,·,·,·,·,-2,·
O=C1c2ccccc2S(=O)(=O)N1CC(O)Cn1ccc2ccccc21 (stereo unspecified),71*,0.3,-3,97*,0,0
c1ccc(N2CCN(Cc3ccnc4ccccc34)CC2)cc1,9,0.9,-9,64*,-4,0.4
Fc1ccc(NC(=S)N2N=CCC2c2ccccc2)cc1 (stereo unspecified),26,0.7,1,64*,0,0.4
COCC(=O)N1CCCN(c2nc3c(C)cccc3cc2C#N)CC1,5,1,13,64*,-1,0.4
O=S(=O)(c1ccccc1)N1CCn2c(nc3ccccc32)C1,24,0.8,7,71*,0,0.3
CCN1CC=C2C(C#N)=C(N)C(C#N)(C#N)C(c3cc(Cl)ccc3Cl)C2C1 (stereo unspecified),59*,0.4,12,34,-3,0.7
N#Cc1nc(-c2cccs2)oc1NCC1CCCO1 (stereo unspecified),38,0.6,12,55*,-1,0.5
CN1C(=S)SC(N(O)C(=O)NC2CCCCC2)C1(C)C (stereo unspecified),24,0.8,4,8,-1,0.9
COc1ccccc1NC(=O)/C(C#N)=C/c1cc([N+](=O)[O-])ccc1N1CCCC1,·,·,·,·,-2,·
O=S1(=O)C=CC(N2CCOCC2)C1 (stereo unspecified),-20,1.2,·,-12,-2,1.1
Cn1c(CNc2ccc(Cl)cc2)nnc1SCCN1CCCCC1,·,·,9,·,-3,·
C=CCn1c(SCC(=O)Nc2ccc3c(c2)OCO3)nnc1-c1cc(Br)ccc1O,82*,0.2,3,49,-2,0.5
CC(C)CNC(=O)NC(=O)COC(=O)c1cc(F)cc(F)c1,·,·,·,·,2,·
Cc1[nH]c2c(C)cccc2c1CCNC(=O)c1ccc2c(c1[N+](=O)[O-])C(=O)c1ccccc1C2=O,77*,0.2,·,61*,-6,0.4
COc1ccc(C(=O)COC(=O)CSCc2c(C)noc2C)cc1OC,34,0.7,7,64*,0,0.4
COc1ccc(C)cc1NC(=O)CN1CCN(S(=O)(=O)c2ccc(F)cc2)CC1,23,0.8,35,52*,-4,0.5
O=C(CSc1nc(-c2ccccc2)cs1)Nc1ccccc1[N+](=O)[O-],·,·,·,·,-1,·
CCOc1ccc(S(=O)(=O)Nc2nc3ccc(OC)cc3s2)cc1,99*,0,·,82*,0,0.2
COCCn1c(COc2ccc(C)cc2)nc2ccccc21,30,0.7,6,65*,1,0.3
O=C(OCn1ncc(Br)c(Br)c1=O)c1ccccc1Cl,2,1,-1,57*,-3,0.4
O=C1OCC(c2ccccc2)=C1c1ccc(S(=O)(=O)N2CCOCC2)s1,24,0.8,·,10,-5,0.9
O=C(c1cn(-c2ccccc2)nc1-c1cccs1)N1CCN(c2ccc(F)cc2)CC1,74*,0.3,-31,84*,-3,0.2
CC(C)c1cc(C(=O)NNC(=S)NCc2ccco2)c(O)c(C(C)C)c1,·,·,·,·,-2,·
SMILES,CYP2C9 inh,CYP2C9 activ,MRP reversal,CYP2C19 inh,MRP1 act,CYP2C19 act
Cn1cccc1CNC(=O)Nc1ccccc1,37,0.6,7,75*,1,0.2
Cc1sc(NC(=O)CSc2nnnn2C2CCCCC2)c(C#N)c1C,12,0.9,·,4,-1,1
COC(=O)c1cc(CSc2nnc(NC3CCCCC3)s2)oc1C,48,0.5,-3,45,-1,0.5
Cc1cc(NC(=O)C2CCN(S(=O)(=O)c3cnc[nH]3)CC2)ccc1Br,79*,0.2,-18,45,-2,0.5
COc1cc(NC(=O)c2ccc(C)cc2)c(OC)cc1NC(=O)CN1CCCCC1,·,·,7,·,-1,·
CC(C)CC(=O)c1c[nH]c(C(=O)NCc2cccs2)c1,20,0.8,11,11,1,0.9
Cc1ccc(CNC(=O)CCSCCC(=O)NCc2ccc(C)cc2)cc1,70*,0.3,5,9,0,0.9
CCCCCCOC(=O)CCn1[nH]c(=O)c2ccccc2c1=O,54*,0.5,-4,56*,-3,0.4
Cc1ccsc1/C=N/N1CCN(C2c3ccccc3-c3ccccc32)CC1,88*,0.1,·,29,-1,0.7
O=C(O)CCCCCNCc1ccncc1,-4,1,·,-13,-3,1.1
CCCCOn1c(C)c(C(=O)OCC)c2c3nonc3ccc21,·,·,-11,·,·,·
Cc1cc(C)c2nc(NC(=O)[C@@H](NC(=O)c3cccc(S(=O)(=O)N4CCOCC4)c3)C(C)C)sc2c1,·,·,·,·,-4,·
CC(OC(=O)c1ccc(NS(=O)(=O)c2cccs2)cc1)C(=O)N(C)C1CCCCC1 (stereo unspecified),·,·,·,·,-3,·
C=CCn1c(SCC#N)nc2ccccc2c1=O,30,0.7,3,48,-2,0.5
O=S(=O)(c1cccs1)N1CCN(Cc2nc3ccccc3s2)CC1,83*,0.2,2,85*,-2,0.2
COc1ccccc1N(CC(=O)NC1CCCCC1)C(=O)CCC(=O)Nc1ccccn1,60*,0.4,5,64*,-2,0.4
Cc1cccc(C)c1NC(=O)CSc1nc2ccccc2c(=O)[nH]1,17,0.8,16,26,-2,0.7
COc1ccc(C(=O)Nc2nnc(C(F)(F)F)s2)cc1,75*,0.3,-16,6,1,0.9
O=C(O)CCCC(=O)N1CC(=O)Nc2ccccc21,5,1,2,4,0,1
CC1CCN(S(=O)(=O)c2ccc3ncn(CC(=O)N(C)Cc4ccccc4)c(=O)c3c2)CC1,49,0.5,11,18,-6,0.8
CCOC(=O)N1CCC2(CC1)C(C#N)=C(N)Oc1c2c(C)nn1-c1cccc(Cl)c1,72*,0.3,-2,30,-1,0.7
CCOC(=O)N1CCC(=NNS(=O)(=O)c2cccc([N+](=O)[O-])c2)CC1,16,0.8,·,-12,0,1.1
CC(CN(C)Cc1ccccc1)OC(=O)c1cccc(F)c1 (stereo unspecified),·,·,·,·,-1,·
